# Screening results from PubChem BioAssay.
# In the library only some 3.3% were active in any assay of this set; here they are far more common.
# Sm TGR inh – S. mansoni TGR enzyme inhibition. 3% of 360,000 active. AID 485364. Q962Y6. Potency, µM (doses to about 114 µM), for inactives: top-dose activity change, negative = inhibition, usual class: inhibitors. purified TGR, DTNB reduction, TNB absorbance 405 nm; also: nearly all actives have a fitted effect of over 60% in size
#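 First, TGR (20 nM dispensed) and NADPH were mixed with compound. Second, a 15 min room-temperature incubation followed. Third, further NADPH and then DTNB were added to start the reaction. Finally, TNB absorbance was monitored kinetically.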
# AmpC inh no detg – blocks E. coli AmpC beta-lactamase in detergent-free assay. Potency, µM (doses to about 57.1 µM), inactives show at the top dose activity change, negative = inhibition, hits mostly inhibitors. AmpC nitrocefin hydrolysis, absorbance 480 nm, 0.0001% Triton. 0.52% of 330,000 active. P00811. AID 485341;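 also: plate controls were no compound for no effect and no enzyme for full effect; nearly all actives have a fitted effect of over 20% in size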
# Target sequence (P00811 whole entry, looked up): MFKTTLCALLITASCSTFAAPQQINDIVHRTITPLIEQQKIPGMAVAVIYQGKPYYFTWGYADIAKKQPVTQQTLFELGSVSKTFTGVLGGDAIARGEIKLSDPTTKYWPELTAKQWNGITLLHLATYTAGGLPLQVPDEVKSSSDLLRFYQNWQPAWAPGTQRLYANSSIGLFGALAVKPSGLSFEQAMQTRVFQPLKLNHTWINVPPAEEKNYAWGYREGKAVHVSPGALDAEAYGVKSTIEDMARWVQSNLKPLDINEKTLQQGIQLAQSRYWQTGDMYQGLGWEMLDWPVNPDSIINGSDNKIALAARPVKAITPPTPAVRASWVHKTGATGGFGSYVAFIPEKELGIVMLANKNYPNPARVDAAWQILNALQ
#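 20 mM phosphate pH 7.0 + 0.01% (detergent screen) or 0.0001% Triton X-100; 5.3 nM AmpC reagent; cpd preinc 15 min RT; nitrocefin (800 uM stock) to start; A480 q20 s × 4 min; Activity was normalised to no-enzyme and no-compound control wells.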
# AmpC detergent – inhibitors of E. coli AmpC beta-lactamase with detergent. P00811. AmpC hydrolysis of nitrocefin, absorbance 480 nm, 0.01% Triton. Potency, µM (titrated, usually from 114 µM), without a hit: top-dose activity change, negative = inhibition, most hits filed as inhibitors. 0.041% of 370,000 active. AID 485294;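 also: 0% = no-compound wells and -100% = no-enzyme wells; nearly all actives have a fitted effect of over 25% in size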
#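 AmpC (5.3 nM in the dispensed reagent) in 20 mM phosphate pH 7.0 with 0.01% (detergent screen) or 0.0001% Triton X-100 was preincubated with compounds for 15 min at room temperature. Nitrocefin was then added from an 800 uM solution, and hydrolysis was followed at 480 nm.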
# * hit, by the source's call; ? = inconclusive; / = not tested or not shown; [ ] = remark or other dose. Calls follow the shape of the dose curve; as a rule, active = well fitted curve in the direction sought with a large enough effect; inconclusive = small, poorly fitted or top-dose-only effect, or another doubt; inactive = no such curve, though single readings can be large; an effect the other way counts as inactive or inconclusive. Unless noted, % is scaled to controls: 0 for no effect and ±100 for the full control effect; potency is read from the fitted curve at half-maximal effect.
SMILES,Sm TGR inh,AmpC inh no detg,AmpC detergent
COC(=O)c1c(NC(=O)C(=O)N2CCOCC2)sc2c1CCCC2,9%,169%,2%
Cc1ccc(CN2CCN(Cc3cnn(-c4ccc(F)cc4)c3)CC2CCO)o1 (stereo unspecified),-19%[57.1 µM],-1%,-6%
CC(=O)c1ccc(N(CC(=O)NC2CCCC2)C(=O)c2csnn2)cc1,0%,-2%,-5%
O=C(C1=C(O)C(=O)N(CCN2CCOCC2)C1c1ccccn1)c1cccs1 (stereo unspecified),20µM*,-11%,?
CCOc1cc(C2C(C(N)=O)=C(C)Nc3ncnn32)cc(Br)c1O (stereo unspecified),-10%,/,12%
CCCCCCNC(=O)c1cc(S(=O)(=O)N2CCc3ccccc32)ccc1F,9%,-19%,-16%
Cc1ccc(CNC(=O)C2c3ccccc3C(=O)N3CCc4ccccc4C23)o1 (stereo unspecified),5.6µM*,-5%,-10%
Cc1ccc(-c2ccc(CCC(=O)O)n2CC2CCCO2)cc1 (stereo unspecified),?,-16%,?
COc1cccc(/C=C2\CCc3ccccc3C2=O)c1,1%,-35%,-2%
COc1ccc(N=NC2=C(O)CC(C)(C)CC2=O)c(OC)c1,-19%,48%,-5%
COc1ccc(OC)c(NC(=O)c2nnn(Cc3ccc(Br)cc3F)c2N)c1,-2%,0.79µM*,?
CN(c1ccc(-c2csc(NC(=O)C3CC(=O)N(Cc4ccco4)C3)n2)cc1)S(C)(=O)=O (stereo unspecified),-26%,13%,-18%
Cc1nc2c(C(=O)NCc3ccccc3Cl)cnn2c(C)c1Cc1ccccc1,0%,/,5%
O=C1NC(=O)N(c2ccccc2F)C(=O)/C1=C/c1ccc(Oc2ccc([N+](=O)[O-])cn2)cc1,20µM*,-42%,-1%
CC1CCc2ccccc2N1C(N)=Nc1ccccc1 (stereo unspecified),-6%,-20%,2%
C=C1CCC[C@]2(C)C[C@H]3OC(=O)C(CNCCN(CC)CC)[C@H]3CC12 (stereo partly specified),0%,15%,4%
CCN(CC)S(=O)(=O)c1ccc(OC)c(NC(=O)c2ccc(-n3cncn3)c([N+](=O)[O-])c2)c1,2%,-10%,?
COc1ccc(C)cc1NC(=O)c1cc(S(=O)(=O)N2CCCCC2)c[nH]1,0%,/,-5%
Cc1cccc(CS(=O)(=O)c2nnc([C@H](Cc3ccccc3)NC(=O)OC(C)(C)C)o2)c1,1.8µM*,-55%,40µM*
CCOc1ccc2nc(CN3CCN(Cc4ccccc4OCC)C(CCO)C3)ccc2c1 (stereo unspecified),?,109%,-15%
CCOC(=O)C1=C(c2ccccc2)NC(SC)=C(C#N)C1c1ccco1 (stereo unspecified),35µM*,-27%,-8%
O=C(NCc1ccco1)c1ccc2nccnc2c1,5%,-19%,-3%
Cc1ccc(S(=O)(=O)N2CCC(C(=O)N[C@@H](C)C(=O)Nc3ccc(F)cc3)CC2)cc1,-20%,23%,-9%
O=C(CNC(=O)c1ccc(-c2ccccc2)cc1)OCc1ccc(Br)cc1,-4%,-14%,10%
CCCCc1nnc(NC(=O)c2nc3nccc(C)n3n2)s1,30%,-6%,-7%
SMILES,Sm TGR inh,AmpC inh no detg,AmpC detergent
CCn1c(-c2ccco2)nc2ccccc21,32µM*,-1%,-8%
Cc1cc(C(=O)NCCCN2CCOCC2)n(-c2ccccc2)n1,?,40µM*,?
COc1ccc(OC)c(NC(=O)c2cc(C3CC3)nc3c2c(C)nn3-c2ccc(C)cc2)c1,3%,/,23%
COc1ccc(CNC(=S)Nc2cc(OC)ccc2OC)cc1,?,-22%,-3%
O=C(Nc1ccc(Cl)cc1)c1cc2c(cc1O)[nH]c1ccccc12,-8%,-60%,?
O=C(CSc1nnc(SCc2cccc3ccccc23)s1)Nc1ccc(C(=O)O)cc1,-3%,-40%,-1%
Cc1oc(-c2cccs2)nc1CS(=O)CC(=O)NC1CCCCCC1 (stereo unspecified),18µM*,-13%,?
COC(=O)c1ccc(N2C(=O)CC(N(C)Cc3ccccc3)C2=O)cc1 (stereo unspecified),-4%,-24%,-3%
CCCCNC(=S)Nc1ccc([N+](=O)[O-])cc1,?,-30%,-6%
COc1ccc(N(C(=O)c2ccco2)C(C(=O)NC2CCCCC2)c2cccs2)cc1OC (stereo unspecified),-8%,52%,?
CN(C)S(=O)(=O)c1cccc(NC(=S)NNC(=O)c2cc3ccccc3cc2O)c1,-5%,25µM*,-1%
COc1ccc(CNC(=O)CC(C)n2nc(C)cc2C)cc1 (stereo unspecified),4%,/,26%
COCCNC(=O)C(=O)N/N=C(\C)CC(=O)Nc1cccc(C(F)(F)F)c1,-7%,140%,-14%
CC1CCc2c(nc3nc[nH]n3c2=O)C1 (stereo unspecified),3%,-8%,0%
O=C(NC1CC1)C(=O)c1c(-c2ccccc2)[nH]c2ccccc12,-10%,-14%,?
CCOc1ccc(CNC(=O)CCC(=O)N2Cc3ccccc3Oc3ncccc32)cc1,0%,58%,-1%
O=C1c2[nH]nc(-c3ccccc3)c2C(c2ccccc2)N1c1cccc(C(F)(F)F)c1 (stereo unspecified),10%,/,?
CCN(CC)CCN(C(=O)CCS(=O)(=O)c1ccccc1)c1nc2cc(OC)c(OC)cc2s1,14µM*,46%,4%
CCc1noc(C)c1C(=O)Nc1cc(S(=O)(=O)N2CCOCC2)ccc1OC(C)C,-5%,72%,-8%
O=C(O)C/C(=C\c1cccc(NC(=O)c2ccccc2Cl)c1)c1nc2ccccc2s1,-26%,16µM*,-3%
O=C(NN=C1CCCC1)c1cccc(Br)c1,5%,-16%,8%
Cc1nn(C(=O)Cn2ccc([N+](=O)[O-])n2)c(C)c1Cl,-2%,-1%,0%
Cc1nc2ccccc2c(=O)n1-c1ccc(NC(=O)c2ccccc2[N+](=O)[O-])cc1,2%,/,-3%
O=C(NCc1cccnc1)c1ccc(S(=O)(=O)N2CCCCC2)cc1,19%,-8%,-9%
O=C(CCS(=O)(=O)c1ccccc1)Nc1nc2c(s1)COc1ccccc1-2,32µM*,-33%,-1%
SMILES,Sm TGR inh,AmpC inh no detg,AmpC detergent
CN1CCc2c(sc3c2C(=O)NC(c2ccco2)N3)C1 (stereo unspecified),-12%,-7%,-10%
O=C(CCS(=O)(=O)c1ccc(Br)cc1)Nc1ccccn1,3.2µM*,-8%,-6%
C1=CC2c3ccccc3NC(c3ccncc3)C2C1 (stereo unspecified),2.5µM*,90%,5%
O=C(NC(=S)Nc1ccccc1CO)C1CCCCC1,/,-25%,/
COc1cccc([C@@H]2CC=C(C(=O)O)[C@H](c3ccccc3F)N2S(=O)(=O)c2ccc(C)cc2)c1,-8%,16%,6%
CN(C)C(=Nc1ccccc1)P(=S)(N(C)C)N(C)C,-1%,16%,3%
Nc1ccc(O)cc1C(=O)OCC(=O)C12CC3CC(CC(C3)C1)C2,-28%,13µM*,7%
Cc1cccc(S(=O)(=O)NNC(=O)c2cc(-c3ccc(F)cc3)nc3ccccc23)c1,0%,-42%,-11%
